For 40 compounds, growth inhibition results are on record in PubChem BioAssay (NCI).

Compounds without any hit were thinned out: in the full panel of roughly 79,000, 15% have a hit. Calls of active or inactive are those of the source. No stated cut-off is given here; in the data, active means growth inhibition above about 70%; inactive means the rest.

The nature of one test: NCI Yeast Anticancer Drug Screen. Data for the rad50 strain (AID 155).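 Further: 0% = growth of vehicle-only cultures of the same strain.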 The settings on record: S. cerevisiae rad50 strain growth inhibition; at 50.0 µM; active compounds read high. Put shortly: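 Genetically altered yeast (DNA repair pathway); compound treatment; growth inhibition vs vehicle ctrl.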
On to `CCC(Cc1ccccc1)OC(=O)c1ccccc1C(=O)O` (stereo not given), for which the growth inhibition is -16.2% (inactive).
The same measure, in the same setting: the result for `O=c1[nH]c2cc(Cl)ccc2nc1/C(=N\O)C(O)c1cccc([N+](=O)[O-])c1` (stereo not given) reads 6.7% (inactive); that for `CC(=O)CCCC(=O)O`, 10.5% (inactive).
Still for that read-out and setting: the result for `O=C(NNc1nc(N2CCOCC2)nc(N2CCOCC2)n1)c1ccccc1` reads 16.6% (inactive); that for `CN(C)CCCc1cccc2[nH]c3c(c12)CN(C)CC3`, 22% (inactive).
Same read-out and setting: the result for `O=C(c1ccccc1)c1ccccc1NCC(O)COc1cccc2ccccc12` (stereo not given) reads -7.5% (inactive); that for `CCOC(=O)C1=C(C)N[C@H](c2ccccc2[N+](=O)[O-])N[C@H]1c1ccccc1[N+](=O)[O-]`, 22.2% (inactive).
As to `Cc1ccc(N=Cc2ccc(C(N)=S)cc2)cc1`, the growth inhibition is 7.05% (inactive).
Still for that read-out and setting: the same measure for `COC1OC(OC)c2cc([N+](=O)[O-])ccc21` (stereo not given): 9.9% (inactive).
On the same count and under the same terms, the result for `CCCC(=O)c1ccc2c(ccc(=O)n2C)c1` reads 12.2% (inactive); that for `N#Cc1c(N)[n+]([O-])c2c([n+]1[O-])CCCC2`, 11.4% (inactive).
On the same count and under the same terms, the result for `Clc1ccc(C2=NCCO2)cc1` reads -23.8% (inactive).
Take `Cc1cc(N)c(NC2OC(CO)C(O)C2O)cc1C` (stereo not given): the growth inhibition was -25.1% (inactive).
On the same count and under the same terms, the same measure for `N#CC(C#N)=CNc1cccc(Cl)c1`: 34% (inactive); for `COc1ccc(CC(C)SC(CC(=O)O)C(=O)O)cc1` (stereo not given): 3.45% (inactive); for `O=C(O)C(O)c1c[nH]c2ccccc12` (stereo not given): -4.85% (inactive).
Still for that read-out and setting: the same measure for `CCc1cccc(C(C)C)c1NC(=O)C(=O)C1C(=O)Nc2ccccc2S1=O` (stereo not given): -3.95% (inactive); for `O=C1N=C2SC(=S)NC(=S)N2NC12c1ccccc1-c1ccccc12`: 30.1% (inactive).
Same read-out and setting: the same measure for `O=C(COc1ccccc1)Nc1ccc(C(=O)O)cc1`: -2.95% (inactive); for `O=S(=O)(O)C(O)C(F)(F)C(F)(F)C(F)(F)F` (stereo not given): 16.2% (inactive); for `CCN(CC)CCCn1c(-c2ccccc2)ccc1-c1ccccc1`: 10.1% (inactive).
Turning to `O=C(CCCCCCCCC(=O)OCC1OC(n2cnc3c(=O)[nH]cnc32)C(O)C1O)OCC1OC(n2cnc3c(=O)[nH]cnc32)C(O)C1O` (stereo not given), the growth inhibition was -47.5% (inactive).
Still for that read-out and setting: the result for `C#CCN(CC#C)C(=O)C(=O)c1c[nH]c2ccc(OC)cc12` reads 41.2% (inactive).
The same measure, in the same setting: the same measure for `COc1ccc2c(c1)CCN1CCc3ccccc3CC21` (stereo not given): 30.6% (inactive); for `O=C(CCNC(=O)OCc1ccccc1)NC(Cc1ccccc1)C(=O)OCc1ccccc1` (stereo not given): -0.9% (inactive); for `Nc1[nH]n(-c2ccccc2)c(=O)c1/C=N/C(=S)NC1CCCCC1`: -79% (inactive).
The same measure, in the same setting: the same measure for `Fc1cccc(CSc2cnnc(SCc3cccc(F)c3)c2SCc2cccc(F)c2)c1`: -14.8% (inactive); for `CC(C)=Cc1cc(-c2cc(C=C(C)C)[nH]n2)n[nH]1`: -35.4% (inactive); for `CC(/C=C/c1ccccc1)=N\N=C(C)\C=C\c1ccccc1`: 0.45% (inactive).
On to `Nc1cccc(CNC(=O)COc2ccc(Cl)cc2C(=O)O)c1`, for which the growth inhibition was -0.9% (inactive).
Same read-out and setting: the same measure for `CC(C)CCc1c(N)nc(N)[nH]c1=O`: 6.8% (inactive); for `CN(C)CCC(=O)c1ccc(C(=O)CCN(C)C)cc1`: -0.4% (inactive).
In the case of `Clc1ccccc1C1N2CCCCC2[C@@H]2c3[nH]c4ccccc4c3CCN12` (stereo not given in full), the growth inhibition was -14.8% (inactive).
On the same count and under the same terms, the result for `N#Cc1c(-c2ccccc2)cc(-c2ccc(N)cc2)[nH]c1=O` reads 26.5% (inactive); that for `S=C1Cc2c(-c3ccc(Br)cc3)cc(-c3ccccc3)nc2-c2ccccc2N1`, 19.9% (inactive); that for `CSc1nc2nc[nH]c2c(=O)[nH]1`, 3.45% (inactive).
On to `CCC(=O)CCN(CC)CC`, for which the growth inhibition was -39.6% (inactive).
Still for that read-out and setting: the same measure for `CC1(c2nc3ccccc3[nH]2)CCC(C(=O)O)C(C)(C)O1` (stereo not given): 1.75% (inactive); for `CCCCCCCCOCCS(=O)(=O)O`: 13.4% (inactive).
Turning to `COc1ccc(/C=C2\CCCC(C(NO)c3ccc(OC)cc3)C2=NO)cc1` (stereo not given), the growth inhibition is 13.6% (inactive).

The nature of the next test: NCI Yeast Anticancer Drug Screen. Data for the mec2-1 strain (AID 157). The settings on record: S. cerevisiae mec2-1 strain, at 50.0 µM, active compounds read high. The essentials:
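Vehicle-treated cultures served as reference for growth inhibition of compound-exposed mec2-1 yeast.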
`CCC(Cc1ccccc1)OC(=O)c1ccccc1C(=O)O` (stereo not given): the growth inhibition was -10.8% (inactive).
Same read-out and setting: the result for `O=c1[nH]c2cc(Cl)ccc2nc1/C(=N\O)C(O)c1cccc([N+](=O)[O-])c1` (stereo not given) reads -9.55% (inactive).
Still for that read-out and setting: the result for `CC(=O)CCCC(=O)O` reads 1.25% (inactive).
Same read-out and setting: the same measure for `O=C(NNc1nc(N2CCOCC2)nc(N2CCOCC2)n1)c1ccccc1`: 5.15% (inactive); for `CN(C)CCCc1cccc2[nH]c3c(c12)CN(C)CC3`: -5% (inactive).
Take `O=C(c1ccccc1)c1ccccc1NCC(O)COc1cccc2ccccc12` (stereo not given): the growth inhibition was -19.9% (inactive).
Still for that read-out and setting: the result for `CCOC(=O)C1=C(C)N[C@H](c2ccccc2[N+](=O)[O-])N[C@H]1c1ccccc1[N+](=O)[O-]` reads 19.7% (inactive); that for `Cc1ccc(N=Cc2ccc(C(N)=S)cc2)cc1`, 21.3% (inactive); that for `COC1OC(OC)c2cc([N+](=O)[O-])ccc21` (stereo not given), 17.3% (inactive).
On the same count and under the same terms, the result for `CCCC(=O)c1ccc2c(ccc(=O)n2C)c1` reads -8.75% (inactive); that for `N#Cc1c(N)[n+]([O-])c2c([n+]1[O-])CCCC2`, 3.35% (inactive); that for `Clc1ccc(C2=NCCO2)cc1`, -32.1% (inactive).
Same read-out and setting: the result for `Cc1cc(N)c(NC2OC(CO)C(O)C2O)cc1C` (stereo not given) reads 0.8% (inactive); that for `N#CC(C#N)=CNc1cccc(Cl)c1`, 9.8% (inactive).
`COc1ccc(CC(C)SC(CC(=O)O)C(=O)O)cc1` (stereo not given): the growth inhibition is -1% (inactive).
Turning to `O=C(O)C(O)c1c[nH]c2ccccc12` (stereo not given), the growth inhibition is -2.3% (inactive).
On the same count and under the same terms, the same measure for `CCc1cccc(C(C)C)c1NC(=O)C(=O)C1C(=O)Nc2ccccc2S1=O` (stereo not given): -13.6% (inactive); for `O=C1N=C2SC(=S)NC(=S)N2NC12c1ccccc1-c1ccccc12`: -11.4% (inactive).
On the same count and under the same terms, the result for `O=C(COc1ccccc1)Nc1ccc(C(=O)O)cc1` reads -3.6% (inactive).
Turning to `O=S(=O)(O)C(O)C(F)(F)C(F)(F)C(F)(F)F` (stereo not given), the growth inhibition is -1.75% (inactive).
On the same count and under the same terms, the same measure for `CCN(CC)CCCn1c(-c2ccccc2)ccc1-c1ccccc1`: -6% (inactive).
On to `O=C(CCCCCCCCC(=O)OCC1OC(n2cnc3c(=O)[nH]cnc32)C(O)C1O)OCC1OC(n2cnc3c(=O)[nH]cnc32)C(O)C1O` (stereo not given), for which the growth inhibition was -44.7% (inactive).
On the same count and under the same terms, the result for `C#CCN(CC#C)C(=O)C(=O)c1c[nH]c2ccc(OC)cc12` reads 0.9% (inactive).
Same read-out and setting: the result for `COc1ccc2c(c1)CCN1CCc3ccccc3CC21` (stereo not given) reads 43.4% (inactive).
The same measure, in the same setting: the result for `O=C(CCNC(=O)OCc1ccccc1)NC(Cc1ccccc1)C(=O)OCc1ccccc1` (stereo not given) reads -14.2% (inactive); that for `Nc1[nH]n(-c2ccccc2)c(=O)c1/C=N/C(=S)NC1CCCCC1`, -43.7% (inactive); that for `Fc1cccc(CSc2cnnc(SCc3cccc(F)c3)c2SCc2cccc(F)c2)c1`, -7.1% (inactive).
As for `CC(C)=Cc1cc(-c2cc(C=C(C)C)[nH]n2)n[nH]1`, the growth inhibition is -2% (inactive).
On the same count and under the same terms, the result for `CC(/C=C/c1ccccc1)=N\N=C(C)\C=C\c1ccccc1` reads -20.2% (inactive).
Take `Nc1cccc(CNC(=O)COc2ccc(Cl)cc2C(=O)O)c1`: the growth inhibition was 14% (inactive).
Regarding `CC(C)CCc1c(N)nc(N)[nH]c1=O`, the growth inhibition is -13.6% (inactive).
Consider `CN(C)CCC(=O)c1ccc(C(=O)CCN(C)C)cc1`, for which the growth inhibition was 25.6% (inactive).
On the same count and under the same terms, the same measure for `Clc1ccccc1C1N2CCCCC2[C@@H]2c3[nH]c4ccccc4c3CCN12` (stereo not given in full): -1.35% (inactive); for `N#Cc1c(-c2ccccc2)cc(-c2ccc(N)cc2)[nH]c1=O`: 3.65% (inactive); for `S=C1Cc2c(-c3ccc(Br)cc3)cc(-c3ccccc3)nc2-c2ccccc2N1`: 14.7% (inactive).
Still for that read-out and setting: the result for `CSc1nc2nc[nH]c2c(=O)[nH]1` reads 0.3% (inactive); that for `CCC(=O)CCN(CC)CC`, -33.3% (inactive); that for `CC1(c2nc3ccccc3[nH]2)CCC(C(=O)O)C(C)(C)O1` (stereo not given), -11.2% (inactive).
Same read-out and setting: the same measure for `CCCCCCCCOCCS(=O)(=O)O`: -18.6% (inactive).
Regarding `COc1ccc(/C=C2\CCCC(C(NO)c3ccc(OC)cc3)C2=NO)cc1` (stereo not given), the growth inhibition is -33.4% (inactive).
